Among the data in PubChem BioAssay AID1835 (Johns Hopkins Ion Channel Center, 2009) are activity increase over dofetilide control, less the hit threshold values, retold here.

The whole screen tested about 2,400 compounds, of which about 750 (31%) were called active. The list shows a part of the results. Unmarked numbers belong to inactive results.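 Rule for the calls: active = median signal gain over dofetilide-blocked control wells reaching their mean plus 3 SD, so readout 1 at least 0; inactive = the rest.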

The experiment deals with Voltage-gated inwardly rectifying potassium channel KCNH2 (Homo sapiens) (UniProt Q12809). Nature of the experiment: modulators restoring hERG flux under dofetilide – cell-based, thallium flux, duplicate retest, dofetilide IC70, confirmation (AID 1835). The settings on record: hERG cell line, FluxOR thallium flux, dofetilide-blocked; at 10 µM; hits give high values. For orientation: hERG is a cardiac potassium channel; its block is linked to QT prolongation.
Voltage-gated inwardly rectifying potassium channel KCNH2 (Homo sapiens), sequence (Q12809 whole entry, looked up): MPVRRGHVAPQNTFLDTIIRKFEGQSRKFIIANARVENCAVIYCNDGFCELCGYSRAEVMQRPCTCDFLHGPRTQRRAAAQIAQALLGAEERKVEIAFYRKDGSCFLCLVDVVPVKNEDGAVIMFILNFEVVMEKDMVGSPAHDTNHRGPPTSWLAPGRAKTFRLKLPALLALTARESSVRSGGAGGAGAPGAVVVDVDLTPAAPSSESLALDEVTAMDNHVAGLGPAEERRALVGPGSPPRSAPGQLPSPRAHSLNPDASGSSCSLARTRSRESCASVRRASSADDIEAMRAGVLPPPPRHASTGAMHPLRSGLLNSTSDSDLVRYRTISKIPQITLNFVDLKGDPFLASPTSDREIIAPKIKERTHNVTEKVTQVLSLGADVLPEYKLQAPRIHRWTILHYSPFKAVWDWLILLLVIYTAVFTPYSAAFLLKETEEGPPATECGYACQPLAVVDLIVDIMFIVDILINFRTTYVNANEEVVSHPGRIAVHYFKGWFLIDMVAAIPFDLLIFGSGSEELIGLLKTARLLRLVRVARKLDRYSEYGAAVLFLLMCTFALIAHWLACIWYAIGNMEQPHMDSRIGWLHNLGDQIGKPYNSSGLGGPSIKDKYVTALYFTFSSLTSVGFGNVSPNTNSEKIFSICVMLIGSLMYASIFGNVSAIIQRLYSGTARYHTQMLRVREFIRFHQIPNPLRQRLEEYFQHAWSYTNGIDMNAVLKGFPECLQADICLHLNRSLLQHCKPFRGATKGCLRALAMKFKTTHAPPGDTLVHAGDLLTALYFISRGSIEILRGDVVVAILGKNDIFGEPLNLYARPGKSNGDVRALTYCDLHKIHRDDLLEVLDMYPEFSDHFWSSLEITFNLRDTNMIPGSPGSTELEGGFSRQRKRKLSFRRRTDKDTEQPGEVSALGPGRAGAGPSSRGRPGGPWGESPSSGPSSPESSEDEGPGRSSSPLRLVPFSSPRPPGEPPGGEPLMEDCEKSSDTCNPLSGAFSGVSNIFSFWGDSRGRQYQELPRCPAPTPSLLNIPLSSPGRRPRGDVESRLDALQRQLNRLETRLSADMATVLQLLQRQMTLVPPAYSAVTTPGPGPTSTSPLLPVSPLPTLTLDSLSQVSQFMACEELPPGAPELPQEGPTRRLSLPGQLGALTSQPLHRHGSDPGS
`O=C(NNC(=S)Nc1ccccc1)c1cccc(S(=O)(=O)N2CCOCC2)c1`: the activity increase over dofetilide control, less the hit threshold was -12%. As to `Oc1c(N=NC(=S)Nc2ccccc2F)c2ccccc2n1Cc1cccc(Cl)c1`, the activity increase over dofetilide control, less the hit threshold was -1%. Take `CC1=NN(C(=O)c2cc(C)nn2C)C(O)(C(F)(F)F)C1` (configuration not stated): the activity increase over dofetilide control, less the hit threshold was -14%. The figure for `CCOc1ccc2nc(N3C(=O)/C(=C/c4ccccc4)NC3=S)sc2c1` is 71% (active); for `CCOC(=O)c1sc(NC(=S)NC(=O)c2ccc(OC)cc2)nc1C` it is -2%. With `O=c1c(O)c(-c2cccs2)oc2ccccc12`, the activity increase over dofetilide control, less the hit threshold was 62% (active). The figure for `S=c1[nH]c(-c2ccccc2)cn1/N=C/c1cccc2ccccc12` is 2% (active); for `O=C(Nc1cccc(Br)c1)C1CCCC1` it is -11%.

As to `O=C(Nc1nnc(C2=COCCO2)o1)c1ccc(Br)cc1`, the activity increase over dofetilide control, less the hit threshold was -42%. The figure for `CCOC(=O)NC(=S)Nc1ccc(C(C)(C)C)cc1` is 3% (active); for `O=C(CN1C(=O)S/C(=C\c2cc(Cl)c(O)c(Cl)c2)C1=O)Nc1ccccc1` it is -21%; for `CC(C)N(Cc1ccccc1)C(=S)NC(=O)C1(C)CC1(Cl)Cl` (configuration not stated) it is 35% (active). The figure for `Cc1cc(=O)oc2cc(OCC(=O)OCC(=O)NC(C)C)ccc12` is -22%; for `COC(=O)c1ccc(CSc2ncnc3sc(C)c(C)c23)o1` it is 7% (active).

With `Cc1c(OC(C(=O)O)c2ccccc2)ccc2c(-c3ccccc3)cc(=O)oc12` (configuration not stated), the activity increase over dofetilide control, less the hit threshold is -3%. Regarding `Cn1c(=O)c2c(ncn2CC(=O)OCc2ccccc2)n(C)c1=O`, the activity increase over dofetilide control, less the hit threshold was -11%. The figure for `C/C=C(\C)CN1CCN(c2cccc(C)c2C)CC1` is -24%; for `Cc1ccc(CCNC(=O)c2cccc(NC3=NC4CS(=O)(=O)CC4S3)c2)cc1` (configuration not stated) it is -4%; for `S=c1[nH]nc(CSc2nc3ccccc3s2)n1C1CCCCC1` it is 5% (active). Under `O=C(COc1ccc2c3c(c(=O)oc2c1)CCC3)NCC1CCC(C(=O)O)CC1` (configuration not stated) stands -7%. Under `Cc1ccccc1NC1=NC(=S)N(c2ccccc2)C12CCCCC2` stands 22% (active); under `C/C(CCC12CC3CC(CC(C3)C1)C2)=N\NC(N)=S`, 0%. As to `O=C(O)C1C2CCC(O2)C1C(=O)Nc1ccc(F)c(Cl)c1` (configuration not stated), the activity increase over dofetilide control, less the hit threshold is -7%. Take `O=C1C=C(NCCN2CCOCC2)C(=O)c2cnccc21`: the activity increase over dofetilide control, less the hit threshold was -3%. With `COC(=O)C1=C(C)N(CC2CCCO2)C(=O)/C1=C\c1ccc(O)cc1` (configuration not stated), the activity increase over dofetilide control, less the hit threshold is 8% (active). The figure for `CC1CCCC(C(=O)OCc2ccccc2)N1` (configuration not stated) is -3%.

With `COc1ccccc1C1C(C(=O)c2ccc(C)o2)=C(O)C(=O)N1c1cc(C)on1` (configuration not stated), the activity increase over dofetilide control, less the hit threshold was -1%. Consider `O=C(CCN1C(=O)/C(=C/c2cccs2)SC1=S)Nc1cccc(C(=O)O)c1`, for which the activity increase over dofetilide control, less the hit threshold was -13%. Consider `CCC1CCCCN1C(=S)NC(=O)c1cccs1` (configuration not stated), for which the activity increase over dofetilide control, less the hit threshold is 4% (active). The figure for `Cc1cc(C)n2nc(SCC(=O)NC3CCCCC3C)nc2n1` (configuration not stated) is -19%. For `COc1ccc(C(=O)c2oc3ccccc3c2N)cc1`, the activity increase over dofetilide control, less the hit threshold is -12%.

In the case of `S=c1[nH]nc(-c2cccs2)n1/N=C/c1c(Cl)cccc1Cl`, the activity increase over dofetilide control, less the hit threshold was 4% (active). The figure for `Cc1csc(NC(=O)c2cn3ccccc3n2)n1` is -12%.

In the case of `CCCNS(=O)(=O)c1ccc(OCC(=O)Nc2ccc3c(c2)OCCO3)cc1`, the activity increase over dofetilide control, less the hit threshold is -10%. With `CCOc1cc(N2CCCC2)ccc1[N+](=O)[O-]`, the activity increase over dofetilide control, less the hit threshold was -3%. The figure for `Cc1cc(Cl)c(S(=O)(=O)N2CCSCC2)cc1OCC(=O)NC1CCCCC1` is -8%; for `COc1ccc(-n2cnc3ccccc3c2=O)c([N+](=O)[O-])c1` it is -9%. The figure for `NS(=O)(=O)c1ccc(Sc2ccc3c(c2)CCC3)nc1` is -2%. Consider `Cc1ccc(O)c(Sc2cc(C)ccc2O)c1`, for which the activity increase over dofetilide control, less the hit threshold is -34%. The figure for `C=CCn1c(-c2cc(-c3ccc(C)cc3)nc3ccccc23)n[nH]c1=S` is -16%; for `COc1ccc(/C=N/NC(=O)C(=O)N2CCCC2)cc1` it is -4%; for `O=C(NC(=S)NCCC1=CCCCC1)c1ccco1` it is 50% (active). The figure for `O=C(Nc1cccnc1)c1ccc(COc2ccccc2Br)o1` is -3%. The figure for `CC1CCc2c(sc3[nH]c(=S)n(C)c(=O)c23)C1` (configuration not stated) is 82% (active); for `CCCCC(=O)Nc1cccc(C(=O)Nc2ccccc2C(=O)O)c1` it is -3%. With `CCOC(=O)C(=CNc1ccc(N2CCOCC2)cc1)C(=O)OCC`, the activity increase over dofetilide control, less the hit threshold is 0%. The figure for `C=CCN(CC=C)C(=S)NC(=O)c1ccc(-c2ccccc2)cc1` is -2%; for `CCOC(=O)c1sc2nc(Cc3ccc(Cl)cc3)[nH]c(=S)c2c1C` it is 52% (active); for `CC(C)(C)c1cc(C(=O)NNC(=O)c2ccc(Cl)cc2)no1` it is 29% (active). The figure for `CCOc1ccc2nc(/N=C/c3c(C)[nH]n(-c4ccccc4)c3=O)sc2c1` is 100% (active). As to `NC(=O)c1ccsc1NC(=O)CS(=O)(=O)c1ccccc1`, the activity increase over dofetilide control, less the hit threshold was -9%. Under `COc1ccc(NC(=S)NC(=O)c2csnn2)cc1` stands 23% (active).
